From ChEMBL document CHEMBL2218924, “A broad activity screen in support of a chemogenomic map for kinase signalling research and drug discovery” (Biochem J, 2013)

How the values were obtained:
[1] = target: Insulin receptor (Homo sapiens) (UniProt P06213); conditions: at 10 µM
[2] = target: Insulin receptor (Homo sapiens) (UniProt P06213); conditions: at 1 µM
[3] = target: Insulin receptor (Homo sapiens) (UniProt P06213); conditions: at 10 µM; remark: listed apart in the source
[4] = target: Interleukin-1 receptor-associated kinase 1 (Homo sapiens) (UniProt P51617); conditions: at 10 µM
Interleukin-1 receptor-associated kinase 1 (Homo sapiens), sequence (P51617 whole entry, looked up): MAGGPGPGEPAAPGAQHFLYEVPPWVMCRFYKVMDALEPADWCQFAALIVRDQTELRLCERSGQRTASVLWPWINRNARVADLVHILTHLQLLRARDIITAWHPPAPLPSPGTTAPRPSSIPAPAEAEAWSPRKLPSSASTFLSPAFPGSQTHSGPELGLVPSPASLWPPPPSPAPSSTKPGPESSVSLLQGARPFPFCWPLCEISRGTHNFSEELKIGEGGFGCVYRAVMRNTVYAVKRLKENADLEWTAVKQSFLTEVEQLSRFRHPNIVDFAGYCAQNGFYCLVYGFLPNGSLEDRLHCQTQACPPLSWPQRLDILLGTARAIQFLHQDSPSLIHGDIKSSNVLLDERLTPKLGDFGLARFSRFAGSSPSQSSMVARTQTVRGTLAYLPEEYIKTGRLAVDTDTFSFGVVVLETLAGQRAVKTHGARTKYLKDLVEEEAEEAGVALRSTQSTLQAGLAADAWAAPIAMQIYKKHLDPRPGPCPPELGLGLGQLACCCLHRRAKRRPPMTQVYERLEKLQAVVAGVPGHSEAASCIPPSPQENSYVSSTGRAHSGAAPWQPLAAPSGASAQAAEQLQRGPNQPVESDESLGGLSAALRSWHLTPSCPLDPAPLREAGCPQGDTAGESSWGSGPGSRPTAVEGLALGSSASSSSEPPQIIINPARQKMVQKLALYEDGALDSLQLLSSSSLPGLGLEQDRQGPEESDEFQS

[5] = target: T1, Interleukin-1 receptor-associated kinase 4 (Homo sapiens) (UniProt Q9NWZ3); conditions: at 10 µM
T1 sequence (whole entry): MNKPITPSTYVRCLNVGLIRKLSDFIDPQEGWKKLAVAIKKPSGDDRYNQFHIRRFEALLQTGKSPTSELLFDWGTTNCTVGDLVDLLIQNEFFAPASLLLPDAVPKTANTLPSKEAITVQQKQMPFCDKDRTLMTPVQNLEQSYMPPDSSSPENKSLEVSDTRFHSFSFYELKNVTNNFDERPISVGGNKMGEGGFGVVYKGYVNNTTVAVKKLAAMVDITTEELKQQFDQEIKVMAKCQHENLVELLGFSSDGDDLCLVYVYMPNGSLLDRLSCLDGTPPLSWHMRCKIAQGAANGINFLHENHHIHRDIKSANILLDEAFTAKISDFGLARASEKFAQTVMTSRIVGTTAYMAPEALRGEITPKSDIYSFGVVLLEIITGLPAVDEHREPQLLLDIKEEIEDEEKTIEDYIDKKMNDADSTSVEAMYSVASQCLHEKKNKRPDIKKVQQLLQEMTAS

[6] = target: Insulin receptor-related protein (Homo sapiens) (UniProt P14616); conditions: at 1 µM
Insulin receptor-related protein (Homo sapiens), sequence (P14616 27-742 limits assumed): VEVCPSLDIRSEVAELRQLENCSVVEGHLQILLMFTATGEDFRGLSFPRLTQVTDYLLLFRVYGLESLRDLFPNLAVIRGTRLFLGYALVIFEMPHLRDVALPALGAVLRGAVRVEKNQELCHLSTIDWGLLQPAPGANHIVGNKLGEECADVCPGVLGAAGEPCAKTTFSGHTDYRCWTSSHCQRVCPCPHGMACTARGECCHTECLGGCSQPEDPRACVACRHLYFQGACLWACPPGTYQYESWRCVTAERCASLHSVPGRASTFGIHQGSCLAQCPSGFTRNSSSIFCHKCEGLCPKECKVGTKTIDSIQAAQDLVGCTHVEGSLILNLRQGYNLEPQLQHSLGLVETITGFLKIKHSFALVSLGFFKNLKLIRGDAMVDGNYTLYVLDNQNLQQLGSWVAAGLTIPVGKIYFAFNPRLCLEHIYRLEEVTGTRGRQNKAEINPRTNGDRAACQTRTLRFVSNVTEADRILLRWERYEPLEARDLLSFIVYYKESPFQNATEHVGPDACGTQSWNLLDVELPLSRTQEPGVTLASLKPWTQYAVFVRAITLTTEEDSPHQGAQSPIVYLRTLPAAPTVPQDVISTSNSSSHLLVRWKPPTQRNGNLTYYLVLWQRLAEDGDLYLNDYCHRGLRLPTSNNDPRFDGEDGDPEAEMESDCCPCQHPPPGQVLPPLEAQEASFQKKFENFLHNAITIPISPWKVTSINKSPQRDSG
Insulin receptor-related protein (Homo sapiens), sequence (P14616 747-1297 limits assumed): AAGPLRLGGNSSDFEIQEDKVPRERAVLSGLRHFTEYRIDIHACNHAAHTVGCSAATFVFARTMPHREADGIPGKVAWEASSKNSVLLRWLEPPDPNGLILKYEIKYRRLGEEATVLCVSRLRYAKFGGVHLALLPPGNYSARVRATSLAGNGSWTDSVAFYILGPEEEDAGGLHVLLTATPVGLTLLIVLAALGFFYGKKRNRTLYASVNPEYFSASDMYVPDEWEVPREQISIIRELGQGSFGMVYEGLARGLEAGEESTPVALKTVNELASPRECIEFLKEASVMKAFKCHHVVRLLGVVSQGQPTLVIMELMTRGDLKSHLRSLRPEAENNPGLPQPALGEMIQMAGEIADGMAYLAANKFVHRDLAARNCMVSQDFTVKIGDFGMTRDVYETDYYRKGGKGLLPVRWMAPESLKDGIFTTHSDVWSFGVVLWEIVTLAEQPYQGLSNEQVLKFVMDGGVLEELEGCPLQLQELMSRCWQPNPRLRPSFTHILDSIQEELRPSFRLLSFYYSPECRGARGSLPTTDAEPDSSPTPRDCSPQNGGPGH

[7] = target: Insulin receptor-related protein (Homo sapiens) (UniProt P14616); conditions: at 10 µM
[8] = target: T2, Tyrosine-protein kinase ITK/TSK (Homo sapiens) (UniProt Q08881); conditions: at 1 µM
T2 sequence (whole entry): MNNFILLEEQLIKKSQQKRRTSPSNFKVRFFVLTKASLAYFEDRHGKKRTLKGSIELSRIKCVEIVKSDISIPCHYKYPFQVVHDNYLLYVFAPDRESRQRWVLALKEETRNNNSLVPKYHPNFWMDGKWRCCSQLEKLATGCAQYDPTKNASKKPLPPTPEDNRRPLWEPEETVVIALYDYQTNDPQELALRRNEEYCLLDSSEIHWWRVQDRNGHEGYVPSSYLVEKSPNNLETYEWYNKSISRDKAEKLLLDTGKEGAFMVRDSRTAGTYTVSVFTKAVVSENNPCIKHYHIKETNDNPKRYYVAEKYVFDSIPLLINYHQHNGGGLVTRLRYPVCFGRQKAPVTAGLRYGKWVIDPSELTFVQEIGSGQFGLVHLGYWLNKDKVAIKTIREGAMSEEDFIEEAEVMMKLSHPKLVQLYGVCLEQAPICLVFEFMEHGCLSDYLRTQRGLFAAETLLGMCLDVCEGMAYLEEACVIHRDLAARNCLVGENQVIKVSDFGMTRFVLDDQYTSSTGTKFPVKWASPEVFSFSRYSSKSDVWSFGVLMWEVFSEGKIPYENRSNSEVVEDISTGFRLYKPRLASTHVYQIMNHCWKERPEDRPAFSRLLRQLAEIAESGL

[9] = target: T2, Tyrosine-protein kinase ITK/TSK (Homo sapiens); conditions: at 10 µM
[10] = target: Interleukin-1 receptor-associated kinase 1 (Homo sapiens) (UniProt P51617); conditions: at 1 µM
[11] = target: T1, Interleukin-1 receptor-associated kinase 4 (Homo sapiens); conditions: at 1 µM
[12] = target: Tyrosine-protein kinase JAK2 (Homo sapiens) (UniProt O60674); conditions: at 1 µM
Tyrosine-protein kinase JAK2 (Homo sapiens), sequence (O60674 whole entry): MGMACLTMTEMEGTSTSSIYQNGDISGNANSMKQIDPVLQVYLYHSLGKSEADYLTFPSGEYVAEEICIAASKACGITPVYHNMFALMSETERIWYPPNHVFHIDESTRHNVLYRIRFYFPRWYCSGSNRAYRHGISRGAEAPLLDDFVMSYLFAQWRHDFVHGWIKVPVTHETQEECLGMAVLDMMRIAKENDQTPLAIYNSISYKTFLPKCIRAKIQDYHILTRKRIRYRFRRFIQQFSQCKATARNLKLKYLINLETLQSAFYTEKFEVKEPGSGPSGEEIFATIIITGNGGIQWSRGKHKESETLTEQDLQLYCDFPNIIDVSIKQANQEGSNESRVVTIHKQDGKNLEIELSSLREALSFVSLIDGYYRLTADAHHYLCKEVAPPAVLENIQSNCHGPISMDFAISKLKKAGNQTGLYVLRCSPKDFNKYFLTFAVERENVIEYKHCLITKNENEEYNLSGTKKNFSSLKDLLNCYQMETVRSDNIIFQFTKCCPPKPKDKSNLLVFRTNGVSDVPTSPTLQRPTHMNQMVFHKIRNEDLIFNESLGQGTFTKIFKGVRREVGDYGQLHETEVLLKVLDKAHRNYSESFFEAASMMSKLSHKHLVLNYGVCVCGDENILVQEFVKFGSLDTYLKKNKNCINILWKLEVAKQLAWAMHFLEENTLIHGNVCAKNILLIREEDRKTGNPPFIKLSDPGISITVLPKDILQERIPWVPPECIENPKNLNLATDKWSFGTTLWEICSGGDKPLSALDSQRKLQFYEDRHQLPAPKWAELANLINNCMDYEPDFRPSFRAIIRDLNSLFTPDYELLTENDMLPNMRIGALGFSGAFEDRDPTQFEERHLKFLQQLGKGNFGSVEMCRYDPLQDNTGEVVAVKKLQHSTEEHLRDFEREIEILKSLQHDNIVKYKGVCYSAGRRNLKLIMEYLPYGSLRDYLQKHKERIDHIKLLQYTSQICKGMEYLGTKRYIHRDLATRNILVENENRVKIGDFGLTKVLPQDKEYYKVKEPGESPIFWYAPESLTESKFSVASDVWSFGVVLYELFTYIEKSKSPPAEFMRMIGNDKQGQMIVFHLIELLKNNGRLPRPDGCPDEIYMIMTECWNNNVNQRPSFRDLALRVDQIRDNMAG

[13] = target: Tyrosine-protein kinase JAK2 (Homo sapiens) (UniProt O60674); conditions: at 10 µM
[14] = target: T3, Tyrosine-protein kinase JAK3 (Homo sapiens) (UniProt P52333); conditions: at 1 µM
T3 sequence (whole entry): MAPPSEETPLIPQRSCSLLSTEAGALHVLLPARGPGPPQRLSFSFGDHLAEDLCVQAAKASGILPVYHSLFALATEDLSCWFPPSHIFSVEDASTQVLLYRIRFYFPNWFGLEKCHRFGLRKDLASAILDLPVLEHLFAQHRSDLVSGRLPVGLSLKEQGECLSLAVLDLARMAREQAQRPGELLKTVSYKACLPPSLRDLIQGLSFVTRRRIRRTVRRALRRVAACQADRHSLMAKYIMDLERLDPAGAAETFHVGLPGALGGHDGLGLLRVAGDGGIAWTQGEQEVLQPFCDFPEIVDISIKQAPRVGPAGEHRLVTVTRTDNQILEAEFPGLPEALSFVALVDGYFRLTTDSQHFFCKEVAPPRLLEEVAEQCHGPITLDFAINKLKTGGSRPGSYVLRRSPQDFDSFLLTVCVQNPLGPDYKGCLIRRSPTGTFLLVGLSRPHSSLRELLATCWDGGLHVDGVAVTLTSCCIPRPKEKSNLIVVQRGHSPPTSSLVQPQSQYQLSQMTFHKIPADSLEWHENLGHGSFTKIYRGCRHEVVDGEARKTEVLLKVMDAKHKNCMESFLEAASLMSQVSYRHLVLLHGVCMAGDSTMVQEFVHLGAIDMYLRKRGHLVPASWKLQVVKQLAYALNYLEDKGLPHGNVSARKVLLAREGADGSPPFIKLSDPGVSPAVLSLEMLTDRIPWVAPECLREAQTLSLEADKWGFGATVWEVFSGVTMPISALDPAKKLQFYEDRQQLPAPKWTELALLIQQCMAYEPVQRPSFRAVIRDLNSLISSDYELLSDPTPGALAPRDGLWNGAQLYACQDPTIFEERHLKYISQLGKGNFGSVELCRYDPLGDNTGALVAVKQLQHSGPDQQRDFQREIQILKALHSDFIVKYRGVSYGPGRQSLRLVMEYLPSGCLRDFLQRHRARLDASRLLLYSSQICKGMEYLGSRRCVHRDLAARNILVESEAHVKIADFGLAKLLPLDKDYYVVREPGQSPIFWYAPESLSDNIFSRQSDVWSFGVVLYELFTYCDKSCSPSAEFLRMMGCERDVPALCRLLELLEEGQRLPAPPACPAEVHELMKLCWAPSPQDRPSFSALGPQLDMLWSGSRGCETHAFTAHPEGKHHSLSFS

[15] = target: T3, Tyrosine-protein kinase JAK3 (Homo sapiens); conditions: at 10 µM
[16] = target: Mitogen-activated protein kinase 8 (Homo sapiens) (UniProt P45983); conditions: at 1 µM
Mitogen-activated protein kinase 8 (Homo sapiens), sequence (P45983 whole entry): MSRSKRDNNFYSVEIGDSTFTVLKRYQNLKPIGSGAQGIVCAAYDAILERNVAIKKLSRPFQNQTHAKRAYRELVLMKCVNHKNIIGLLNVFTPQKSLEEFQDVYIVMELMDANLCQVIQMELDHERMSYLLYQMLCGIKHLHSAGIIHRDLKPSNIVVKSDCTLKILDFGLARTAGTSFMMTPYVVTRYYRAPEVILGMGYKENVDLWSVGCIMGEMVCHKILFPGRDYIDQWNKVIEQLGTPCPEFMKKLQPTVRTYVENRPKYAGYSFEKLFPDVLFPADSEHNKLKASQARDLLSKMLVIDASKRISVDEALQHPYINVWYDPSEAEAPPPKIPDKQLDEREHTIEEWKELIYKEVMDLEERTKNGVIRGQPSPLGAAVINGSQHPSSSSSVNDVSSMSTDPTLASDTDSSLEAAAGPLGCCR

[17] = target: Mitogen-activated protein kinase 8 (Homo sapiens) (UniProt P45983); conditions: at 10 µM
[18] = target: Mitogen-activated protein kinase 10 (Homo sapiens) (UniProt P53779); conditions: at 1 µM
Mitogen-activated protein kinase 10 (Homo sapiens), sequence (P53779 whole entry): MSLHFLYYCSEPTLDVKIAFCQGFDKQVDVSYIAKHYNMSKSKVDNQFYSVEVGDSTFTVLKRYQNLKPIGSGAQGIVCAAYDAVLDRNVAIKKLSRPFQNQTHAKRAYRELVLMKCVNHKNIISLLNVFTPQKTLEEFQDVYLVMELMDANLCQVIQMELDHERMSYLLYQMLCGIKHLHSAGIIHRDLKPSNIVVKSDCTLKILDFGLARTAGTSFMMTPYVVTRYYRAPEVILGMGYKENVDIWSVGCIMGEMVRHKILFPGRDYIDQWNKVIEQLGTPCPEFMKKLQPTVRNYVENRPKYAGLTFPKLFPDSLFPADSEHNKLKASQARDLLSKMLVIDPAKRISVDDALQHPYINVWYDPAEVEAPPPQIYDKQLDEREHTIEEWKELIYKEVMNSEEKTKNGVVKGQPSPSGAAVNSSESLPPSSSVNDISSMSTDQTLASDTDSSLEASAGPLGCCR

[19] = target: Mitogen-activated protein kinase 9 (Homo sapiens) (UniProt P45984); conditions: at 10 µM
Mitogen-activated protein kinase 9 (Homo sapiens), sequence (P45984 whole entry, looked up): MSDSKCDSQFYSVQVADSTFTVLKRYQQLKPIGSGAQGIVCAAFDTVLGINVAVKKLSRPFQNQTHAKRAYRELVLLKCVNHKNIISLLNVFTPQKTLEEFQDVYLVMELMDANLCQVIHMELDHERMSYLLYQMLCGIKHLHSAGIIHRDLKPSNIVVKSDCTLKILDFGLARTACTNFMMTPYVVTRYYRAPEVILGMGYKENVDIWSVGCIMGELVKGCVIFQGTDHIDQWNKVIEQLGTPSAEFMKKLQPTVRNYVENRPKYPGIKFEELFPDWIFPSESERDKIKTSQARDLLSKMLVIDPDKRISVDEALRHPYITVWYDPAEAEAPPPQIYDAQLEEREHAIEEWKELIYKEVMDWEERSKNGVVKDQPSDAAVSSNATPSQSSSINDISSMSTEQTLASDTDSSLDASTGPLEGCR

[20] = target: Mitogen-activated protein kinase 9 (Homo sapiens) (UniProt P45984); conditions: at 1 µM

N#C/C(=C\c1ccc(O)c(O)c1)C(=O)NCc1ccccc1
residual activity [1]: 89% | residual activity [2]: 100% | residual activity [3]: 85% | residual activity [4]: 81% | residual activity [5]: 100% | residual activity [6]: 88% | residual activity [7]: 85% | residual activity [8]: 104% | residual activity [9]: 104%

O=C1Nc2ccc(Cl)cc2/C1=C/c1cc(Cl)c(O)c(Cl)c1
residual activity [1]: 63% | residual activity [2]: 95% | residual activity [3]: 57% | residual activity [10]: 84% | residual activity [4]: 81% | residual activity [11]: 75% | residual activity [5]: 51% | residual activity [6]: 111% | residual activity [7]: 74% | residual activity [12]: 98% | residual activity [13]: 69% | residual activity [14]: 75% | residual activity [15]: 28% | residual activity [16]: 95% | residual activity [17]: 69% | residual activity [18]: 64%

O=c1cc(N2CCNCC2)oc2c(-c3ccccc3)cccc12
residual activity [1]: 94% | residual activity [10]: 92% | residual activity [4]: 76% | residual activity [11]: 93% | residual activity [5]: 96% | residual activity [7]: 70% | residual activity [8]: 83% | residual activity [9]: 93% | residual activity [13]: 101% | residual activity [14]: 94% | residual activity [15]: 78% | residual activity [17]: 84% | residual activity [19]: 97% | residual activity [18]: 73%

O=C(O)/C=C/c1cc(Br)c(Br)c(Br)c1Br
residual activity [1]: 141% | residual activity [2]: 100% | residual activity [3]: 90% | residual activity [10]: 101% | residual activity [4]: 68% | residual activity [5]: 94% | residual activity [12]: 87% | residual activity [13]: 58% | residual activity [14]: 102% | residual activity [15]: 34% | residual activity [16]: 108% | residual activity [17]: 72% | residual activity [20]: 100% | residual activity [19]: 72% | residual activity [18]: 99%

O=C1NC(=O)C(c2cn(CCCO)c3ncccc23)=C1c1cnccn1
residual activity [1]: 96% | residual activity [2]: 94% | residual activity [3]: 92% | residual activity [10]: 98% | residual activity [4]: 98% | residual activity [11]: 87% | residual activity [5]: 70% | residual activity [8]: 94% | residual activity [9]: 91% | residual activity [20]: 96% | residual activity [19]: 80% | residual activity [18]: 89%

CN(C)S(=O)(=O)c1ccc2c(c1)/C(=C/c1cc3c([nH]1)CCCC3)C(=O)N2
residual activity [1]: 88% | residual activity [3]: 95% | residual activity [10]: 9% | residual activity [4]: 0% | residual activity [11]: 19% | residual activity [5]: 17% | residual activity [6]: 85% | residual activity [7]: 77% | residual activity [8]: 23% | residual activity [9]: 22% | residual activity [12]: 67% | residual activity [13]: 25% | residual activity [14]: 66% | residual activity [15]: 48% | residual activity [16]: 99% | residual activity [17]: 94% | residual activity [18]: 89%

NC(=O)Nc1sc(-c2ccc(F)cc2)cc1C(N)=O
residual activity [10]: 84% | residual activity [4]: 49% | residual activity [11]: 46% | residual activity [5]: 9% | residual activity [6]: 69% | residual activity [7]: 3% | residual activity [8]: 22% | residual activity [9]: 1% | residual activity [12]: 4% | residual activity [13]: 0% | residual activity [14]: 42% | residual activity [15]: 5% | residual activity [16]: 94% | residual activity [17]: 52% | residual activity [20]: 84% | residual activity [19]: 67% | residual activity [18]: 60%

N#Cc1c(NC(=O)c2cccc3ccccc23)sc2c1CCCC2
residual activity [3]: 92% | residual activity [10]: 94% | residual activity [4]: 95% | residual activity [11]: 96% | residual activity [5]: 72% | residual activity [7]: 72% | residual activity [13]: 92% | residual activity [20]: 58% | residual activity [19]: 74% | residual activity [18]: 8%

CCCCc1c(-c2ccc(OC)cc2)[nH]c2nccnc12
residual activity [2]: 66% | residual activity [3]: 75% | residual activity [10]: 62% | residual activity [4]: 81% | residual activity [11]: 79% | residual activity [5]: 65% | residual activity [6]: 100% | residual activity [7]: 88% | residual activity [8]: 82% | residual activity [9]: 92% | residual activity [12]: 71% | residual activity [13]: 49% | residual activity [14]: 81% | residual activity [15]: 86% | residual activity [16]: 105% | residual activity [20]: 91% | residual activity [19]: 109% | residual activity [18]: 48%

O=C(Nc1ccc(Cl)cc1)c1ccccc1NCc1ccncc1
residual activity [1]: 79% | residual activity [2]: 102% | residual activity [3]: 100% | residual activity [12]: 129% | residual activity [13]: 74% | residual activity [16]: 120% | residual activity [17]: 129% | residual activity [18]: 72%

Nc1ncnc2[nH]nc(Nc3ccc(F)cc3)c12
residual activity [1]: 103% | residual activity [2]: 97% | residual activity [3]: 90% | residual activity [10]: 93% | residual activity [4]: 101% | residual activity [5]: 58% | residual activity [6]: 124% | residual activity [7]: 106% | residual activity [8]: 103% | residual activity [9]: 78% | residual activity [12]: 103% | residual activity [13]: 93% | residual activity [14]: 101% | residual activity [15]: 90% | residual activity [16]: 105% | residual activity [17]: 93% | residual activity [20]: 92% | residual activity [19]: 93% | residual activity [18]: 98%

COc1cc2nccc(Oc3ccc(NC(=S)NC(=O)c4ccccc4C)cc3)c2cc1OC
residual activity [1]: 138% | residual activity [2]: 97% | residual activity [3]: 92% | residual activity [10]: 79% | residual activity [4]: 67% | residual activity [11]: 96% | residual activity [6]: 121% | residual activity [7]: 74% | residual activity [8]: 79% | residual activity [9]: 48% | residual activity [14]: 86% | residual activity [15]: 92% | residual activity [16]: 95% | residual activity [17]: 78% | residual activity [19]: 87% | residual activity [18]: 69%

O=C1NC(=O)C(c2c[nH]c3ccccc23)=C1c1c[nH]c2ccccc12
residual activity [1]: 62% | residual activity [2]: 100% | residual activity [11]: 81% | residual activity [5]: 27% | residual activity [6]: 120% | residual activity [7]: 37% | residual activity [8]: 100% | residual activity [13]: 33% | residual activity [14]: 43% | residual activity [15]: 6% | residual activity [17]: 35% | residual activity [18]: 56%
